# From the antibiotic and cytotoxicity screens of Wong et al. (2023)
# Screen size: about 39,000 compounds; about 500 (1.3%) were called active. Many of the other results were omitted from the sample, so actives are more common in it than they were.
# Test system: S. aureus RN4220
# Assay: growth inhibition call (relative growth <= 0.2)
# Conditions: 50 µM
row,SMILES,growth inhibition call
1,CO[C@@H]1CN(C)C(=O)c2cc(NS(C)(=O)=O)ccc2OC[C@@H](C)N(C(=O)C2CCCCC2)C[C@H]1C,inactive
2,CO[C@@H]1CN(C)C(=O)c2ccc(NS(=O)(=O)c3ccccc3)cc2OC[C@@H](C)N(C(=O)NC(C)C)C[C@H]1C,inactive
3,NCc1ccccc1-n1cccn1,inactive
4,O=C(NCc1ccc(Oc2ccccc2)cc1)c1nc(-c2cc(Br)c(O)c(Br)c2)no1,active
5,C[C@H]1COc2c(C3(N)CC3)c(F)cc3c(=O)c(C(=O)O)cn1c23,active
6,O=C(O)c1ccnc(N2CC(O)(c3ccc(OCc4c(-c5c(Cl)cccc5Cl)noc4C4CC4)cc3Cl)C2)c1,inactive
7,COc1ccc(NC(=O)Nc2ccc3c(c2)C(=O)N([C@@H](C)CO)C[C@H](C)[C@@H](CN(C)S(=O)(=O)c2ccc(Cl)cc2)OCCCC[C@H](C)O3)cc1,inactive
8,O=C(C[C@@H]1CC[C@@H]2[C@H](COC[C@H](O)CN2C(=O)Nc2ccc(Cl)c(Cl)c2)O1)NCc1ccc(Cl)c(Cl)c1,inactive
9,C[C@H](CO)N1C[C@H](C)[C@H](CN(C)C)OCCCC[C@H](C)Oc2ccc(NS(=O)(=O)c3cn(C)cn3)cc2C1=O,inactive
10,O=C(C[C@H]1CC[C@@H]2[C@H](COC[C@H](O)CN2C(=O)Nc2ccc(Cl)cc2)O1)NCCc1ccncc1,inactive
11,CS(=O)(=O)N1C[C@@H](O)COC[C@H]2O[C@H](CC(=O)NCc3ccccc3)CC[C@@H]21,inactive
12,CCOC(=O)CNC(=O)c1cc(C)on1,inactive
13,C[C@H](CO)N1C[C@H](C)[C@H](CN(C)C(=O)CCC(F)(F)F)OCCCC[C@H](C)Oc2ccc(NC(=O)Nc3ccccc3)cc2C1=O,inactive
14,CC[C@@H]1OC(=O)[C@@H](C)[C@H](O[C@H]2C[C@@](C)(OC)[C@@H](O)[C@H](C)O2)[C@@H](C)[C@H](O)[C@@](C)(O[C@@H]2O[C@H](C)C[C@H](N(C)C)[C@H]2O)C[C@H](C)C(=O)[C@@H](C)[C@H](O)[C@@]1(C)O,active
15,COC(=O)[C@@H]1N2C(=O)[C@@H](N3C[C@](C)(OC)O[C@@H](Cc4ccccc4)[C@H]3/C=C/C3CC3)[C@H]2SC1(C)C,inactive
16,CC(C)C[C@H]1NC(=O)[C@@H](CCCN)NC(=O)[C@H](C(C)C)NC(=O)[C@H]2CCCN2C(=O)[C@@H](Cc2ccccc2)NC(=O)[C@@H](CC(C)C)NC(=O)[C@@H](CCCN)NC(=O)[C@H](C(C)C)NC(=O)[C@H]2CCCN2C(=O)[C@@H](Cc2ccccc2)NC1=O,inactive
17,Cc1ccc(S(=O)(=O)Nc2ccc3c(c2)C(=O)N(C)[C@H]2CC[C@@H](CC(=O)NCCc4ccncc4)O[C@H]2CO3)cc1,inactive
18,C[C@H](CO)N1C[C@H](C)[C@@H](CN(C)Cc2ccc(Cl)c(Cl)c2)Oc2ccc(NC(=O)C3CCCCC3)cc2CC1=O,inactive
19,CC(C)c1ccc(N2C=Nc3ccc(C(C)C)cc3C2)cc1,active
20,COC(=O)CCc1ccc(OC)cc1O,inactive
21,NC[C@H]1O[C@H](O[C@H]2[C@H](O[C@@H]3O[C@H](CO)[C@@H](O)[C@H]3O)[C@@H](O)[C@H](N)C[C@@H]2N)[C@H](N)[C@@H](O)[C@@H]1O,inactive
22,CO[C@H](CN(C)C(=O)Nc1ccc(C(F)(F)F)cc1)[C@H](C)CN(Cc1ccccc1Cl)[C@@H](C)CO,inactive
23,COc1ccc(S(=O)(=O)Nc2ccc3c(c2)[C@H]2C[C@@H](CC(=O)NCC4CC4)O[C@H](CO)[C@H]2O3)cc1,inactive

row,SMILES,growth inhibition call
1,CO[C@@H](CN(C)S(=O)(=O)c1cn(C)cn1)[C@@H](C)CN(C(=O)Nc1ccc(C(F)(F)F)cc1)[C@@H](C)CO,active
2,O=C(C[C@H]1CC[C@@H]2[C@H](COC[C@H](O)CN2C(=O)Nc2cc(Cl)cc(Cl)c2)O1)N1CCOCC1,inactive
3,CCS(=O)(=O)Nc1ccc2c(c1)C(=O)N(C)[C@H]1CC[C@@H](CC(=O)NCc3ccc(OC)cc3)O[C@@H]1CO2,inactive
4,CC(C)(Sc1cc(C(C)(C)C)c(O)c(C(C)(C)C)c1)Sc1cc(C(C)(C)C)c(O)c(C(C)(C)C)c1,inactive
5,CN(C)C1C(O)=C(C(N)=O)C(=O)C2(O)C(O)=C3C(=O)c4c(O)ccc(Cl)c4C(O)C3CC12.Cl (centres undefined),inactive
6,CN1CCN(C(=O)C[C@H]2C[C@H]3c4cc(NC(=O)c5ccc6c(c5)OCO6)ccc4O[C@H]3[C@H](CO)O2)CC1,inactive
7,CC(C)[C@@H](N)c1nc2ccccc2[nH]1,inactive
8,C[C@@H]1CN([C@H](C)CO)C(=O)c2cccc(NC(=O)c3ccc(-c4nccs4)cc3)c2O[C@@H]1CN(C)C(=O)Nc1ccc2c(c1)OCO2,inactive
9,Oc1ccccc1CNc1ccc(C2CCCCC2)cc1,inactive
10,O=c1[nH]c2ccsc2c(=O)n1CCO,inactive
11,COC(=O)[C@@]12O[C@@H]1[C@H](O[C@@H]1O[C@H](CO)[C@@H](O)[C@H](O)[C@H]1O)C[C@H]1[C@]3(C)C[C@@H](c4ccoc4)OC(=O)[C@H]3CC[C@]12C,inactive
12,C[C@@H]1O[C@@H](O[C@H]2[C@@H](Oc3cc(O)c4c(c3)O[C@H](c3ccc(O)cc3)CC4=O)O[C@H](CO)[C@@H](O)[C@@H]2O)[C@H](O)[C@H](O)[C@H]1O,inactive
13,COc1ccccc1C#Cc1cnc2c(c1)C(=O)N([C@@H](C)CO)C[C@H](C)[C@@H](CN(C)S(=O)(=O)c1cn(C)cn1)O2,inactive
14,C[C@@H]1CN([C@@H](C)CO)C(=O)c2cc(NC(=O)Cc3ccccc3)ccc2O[C@@H](C)CCCCO[C@H]1CN(C)C(=O)Nc1cccc2ccccc12,inactive
15,CC1(C)C(C(=O)O)N2C(=O)CC2S1(=O)=O (centres undefined),inactive
16,C[C@@H]1CN([C@H](C)CO)C(=O)c2cc(NC(=O)NC3CCCCC3)ccc2O[C@@H]1CN(C)Cc1ccc(Cl)c(Cl)c1,inactive
17,CN1C(=O)c2cc(NS(C)(=O)=O)ccc2OC[C@H]2O[C@H](CC(=O)N3CCOCC3)CC[C@H]21,inactive
18,COc1ccc(S(=O)(=O)Nc2ccc3c(c2)C(=O)N([C@H](C)CO)C[C@@H](C)[C@@H](CN(C)C(=O)NC2CCCCC2)OCCCC[C@H](C)O3)cc1,inactive
19,CCCCCCCCCCCCC[N+](C)(C)Cc1ccccc1,active
20,NC[C@@H]1O[C@H](C23CC4CC(CC(C4)C2)C3)Cc2c1ccc(O)c2O,active
21,Cc1noc(C)c1NC(=O)Nc1ccc2c(c1)C(=O)N([C@@H](C)CO)C[C@H](C)[C@H](CN(C)C(=O)Nc1ccc(C(F)(F)F)cc1)O2,active
22,COc1ccc2c3c([nH]c2c1)[C@H](CO)N(C[C@]13CCN(CC1)Cc1ccc(cc1)F)C(=O)Nc1ccc(cc1)F,inactive
23,O=P(O)(O)CN(CCN(CP(=O)(O)O)CP(=O)(O)O)CP(=O)(O)O,inactive

row,SMILES,growth inhibition call
1,O=C(N[C@@H](c1ccc2c(c1)OCO2)c1ccccn1)C1CCN(CCOc2ccc(Cl)cc2Cl)CC1,inactive
2,COc1cccc(S(=O)(=O)Nc2ccc3c(c2)[C@@H]2C[C@@H](CC(=O)NC4CCCCC4)O[C@@H](CO)[C@@H]2O3)c1,inactive
3,Cc1ccc(S(=O)(=O)Nc2ccc3c(c2)C(=O)N([C@H](C)CO)C[C@@H](C)[C@@H](CN(C)Cc2ccc4c(c2)OCO4)OCCCC[C@@H](C)O3)cc1,inactive
4,C[C@@H]1CCCCO[C@@H](CN(C)Cc2ccc(C(=O)Nc3ccccc3N)cc2)[C@@H](C)CN([C@H](C)CO)C(=O)c2cc(NC(=O)C3CCCCC3)ccc2O1,inactive
5,C=CC[n+]1ccccc1/C=N/O,inactive
6,COc1cccc(OC)c1C(=O)NCCCO,inactive
7,C[C@H]1CN([C@@H](C)CO)C(=O)c2cccc(NC(=O)Nc3ccc(C(F)(F)F)cc3)c2O[C@H]1CN(C)C(=O)Nc1ccc2c(c1)OCO2,active
8,C[C@@H]1CN([C@@H](C)CO)C(=O)Cc2cc(NC(=O)C3CC3)ccc2O[C@@H]1CN(C)C(=O)Nc1ccc2c(c1)OCO2,inactive
9,CON=C(C(=O)NC1C(=O)N2C(C(=O)[O-])=C(COC(N)=O)CSC12)c1ccco1.[Na+] (centres undefined),active
10,CC1(C)SC2C(NC(=O)COc3ccccc3)C(=O)N2C1C(=O)[O-].[K+] (centres undefined),active
11,C[C@@H]1CCCCO[C@@H](CN(C)C(=O)C2CCCCC2)[C@@H](C)CN([C@@H](C)CO)C(=O)c2cc(NC(=O)Nc3ccc(C(F)(F)F)cc3)ccc2O1,inactive
12,Cc1nn(C)c2c1[C@@H](c1ccc(C(F)(F)F)cc1)C(C#N)C(=N)O2 (some centres undefined),inactive
13,O=C(C[C@@H]1CC[C@H]2[C@@H](COC[C@@H](O)CN2C(=O)Nc2ccc(Cl)cc2)O1)NCCc1ccncc1,inactive
14,C=C[C@](C)(O)CC/C=C(\C)C(=O)O[C@@H]1[C@@H](O[C@@](C)(C=C)CC/C=C(\C)C(=O)O[C@H]2C[C@@]3(C(=O)O[C@H]4OC[C@@H](O[C@H]5O[C@@H](CO)[C@@H](O)[C@@H](O[C@H]6O[C@@H](CO)[C@@H](O[C@H]7O[C@@H](CO)[C@@H](O)[C@@H](O)[C@@H]7O)[C@@H](O)[C@@H]6O)[C@@H]5O)[C@@H](O)[C@@H]4O)[C@@H](O)C[C@@]4(C)C(=CC[C@H]5[C@@]6(C)CC[C@@H](O[C@H]7O[C@@H](CO)[C@@H](O[C@H]8O[C@@H](CO)[C@@H](O)[C@@H](O[C@H]9OC[C@@H](O)[C@@H](O)[C@@H]9O)[C@@H]8O)[C@@H](O)[C@@H]7O)C(C)(C)[C@@H]6CC[C@@]54C)[C@@H]3CC2(C)C)OC[C@@H](O)[C@H]1O,inactive
15,C[C@@H]1CN([C@H](C)CO)C(=O)c2cc(NC(=O)Nc3ccc(C(F)(F)F)cc3)ccc2O[C@@H]1CN(C)Cc1ccc(C(F)(F)F)cc1,inactive
16,O=C1O[C@@H](c2ccccc2)[C@@H](c2ccccc2)N2[C@@H](c3ccccc3OCCO)[C@]3(C(=O)Nc4ccc(C#CC5=CCCCC5)cc43)[C@@H](C(=O)O)[C@H]12,inactive
17,C#CCOc1ccc(-c2c(C(=O)NC3CCCCC3)oc(OC)c2S(=O)(=O)c2ccc(Cl)cc2)cc1,inactive
18,O=C1OC(c2ccc(O)cc2)(c2ccc(O)cc2)c2ccccc21,inactive
19,C=C1c2cccc(O)c2C(=O)[C@@H]2C(=O)[C@]3(O)C(=O)[C@@H](C(N)=O)C(=O)[C@@H](N(C)C)[C@@H]3[C@@H](O)[C@H]12,inactive
20,C[C@@H]1CCCCO[C@@H](CN(C)C(=O)Nc2ccccc2)[C@@H](C)CN([C@H](C)CO)C(=O)c2cc(NC(=O)Cc3ccccc3)ccc2O1,inactive
21,Cc1noc(C)c1NC(=O)N(C)C[C@H]1OCCCC[C@@H](C)Oc2ccc(NS(=O)(=O)c3ccc(F)cc3)cc2C(=O)N([C@H](C)CO)C[C@@H]1C,inactive
22,COc1ccc(NC(=O)Nc2ccc3c(c2)C(=O)N([C@@H](C)CO)C[C@@H](C)[C@@H](CN(C)Cc2ccc(C(F)(F)F)cc2)O3)cc1,inactive
23,O=C(O)c1ccc(S(=O)(=O)N(Cc2ccc(OC(F)(F)F)cc2)c2ncc(C(F)(F)F)cc2Cl)cc1,active
